# Calls of active or inactive are those of the source. Unless noted, no stated cut-off is given here; in the data, active means inhibition above about 80%; inactive means the rest.
# Experiments:
# [1] = growth inhibition, single agent or in combination, cell-based, chromothripsis tumors, cisplatin or BGB combos (AID 1671449); details: LFS_MB_P medulloblastoma cells;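 further: cells exposed for 96 hours; 0% = vehicle DMSO and 100% = killing by high DMSO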
# [2] = growth inhibition, single agent and combos, cell-based, chromothripsis tumors, cisplatin or BGB combos (AID 1671450); details: HDN33 neuroblastoma cells, stronger effect = higher value;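 further: cells exposed to compound for four days; 0% = vehicle DMSO and 100% = cell killing by high DMSO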
# [3] = growth inhibition, single agents and combos, ICB984, cell-based, cisplatin or BGB combos, synergistic combos for chromothripsis tumors (AID 1671451; call rule not given here;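 further: cells exposed for 96 hours before readout; 0% = vehicle DMSO and 100% = killing by high DMSO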); details: ICB984 medulloblastoma cells, drug combinations, stronger effect = higher value
# [4] = growth inhibition, single agents and combos, LFS_MB_1R, cell-based, cisplatin or BGB combos, synergistic combos for chromothripsis tumors (AID 1671452); details: LFS_MB_1R medulloblastoma cells, stronger effect = higher value;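 further: cells exposed for 96 hours before readout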
# [5] = growth inhibition, single agents and combos, HTB85, cell-based, BGB or cisplatin IC20 combos, synergistic combos for chromothripsis tumors (AID 1671453); details: HTB85 osteosarcoma cells, drug combinations, stronger effect = higher value;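 further: cells exposed for 96 hours before readout; 0% = vehicle DMSO and 100% = high DMSO killing control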
# [6] = growth inhibition, single agents and combos, CRL2098, cell-based, BGB or cisplatin IC20 combos, synergistic combos for chromothripsis tumors (AID 1671454); details: CRL2098 osteosarcoma cells, drug combinations, stronger effect = higher value;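 further: cells exposed for 96 h before readout; 0% = vehicle DMSO and 100% = killing by high DMSO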
# [7] = growth inhibition, single agents and combos, HD-MB03, cell-based, BGB or cisplatin IC20 combos, synergistic combos for chromothripsis tumors (AID 1671455; in the data active means inhibition above about 83%;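 further: 0% = vehicle DMSO and 100% = high DMSO as cytotoxic control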); details: HD-MB03 medulloblastoma cells, stronger effect = higher value
# [8] = growth inhibition, single agents and combos, UWB1.289, cell-based, BGB or cisplatin combos, synergistic combos for chromothripsis tumors (AID 1671456); details: UWB1.289 ovarian carcinoma cells, stronger effect = higher value;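 further: cells exposed to compound for four days; 0% = vehicle DMSO and 100% = killing by high DMSO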
# [9] = growth inhibition, single agents and combos, LFS_MB_2R, cell-based, cisplatin combos, synergistic combos for chromothripsis tumors (AID 1671457); details: LFS_MB_2R medulloblastoma cells, stronger effect = higher value;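 further: cells exposed to compound for four days before readout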
# [10] = growth inhibition, MDA-MB-436, cell-based, BGB or cisplatin combos, synergistic combos for chromothripsis tumors (AID 1671458; call rule not given here;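 further: cells exposed for 96 hours; 0% = vehicle DMSO and 100% = killing by high DMSO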); details: MDA-MB-436 breast carcinoma growth inhibition, drug combinations, stronger effect = higher value
# [11] = UWB1.289_BRCA1 ovarian cancer growth, cell-based, BGB or cisplatin combinations (AID 1671459); details: UWB1.289 BRCA1 ovarian carcinoma, drug combinations, stronger effect = higher value
# [12] = drug combination toxicity in non-malignant astrocytes – cell-based, BGB or cisplatin IC20 combos, cytotoxicity control for chromothriptic childhood tumor combination screen (AID 1671460); details: Human astrocytes, viability inhibition, drug combinations, at 0.5 µM, stronger effect = higher value;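 further: cells exposed to compounds for 96 hours before viability readout; 0% = vehicle and 100% = killing control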
# [13] = BT084 cell growth, single and combined drugs, ICGC_MB145, cisplatin and BGB IC40 combos (AID 1671461); details: BT084 medulloblastoma cells, drug combinations, stronger effect = higher value;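 further: cells exposed to drugs for 96 hours; 0% = vehicle DMSO and 100% = high DMSO full killing control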
# [14] = RCMB18 cell growth, single agent and combined, cisplatin and BGB IC40 combos (AID 1671462); details: RCMB18 medulloblastoma cells, stronger effect = higher value;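 further: cells exposed to compound for four days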
# [15] = CRL1545 cell growth, single agent and combined, cisplatin and BGB IC20 combos (AID 1671464); details: CRL1545 osteosarcoma cells, stronger effect = higher value;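 further: cells exposed to compound for 96 hours before readout; 0% = vehicle DMSO and 100% = high DMSO killing control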
# [16] = at 0.5 µM, stronger effect = higher value
# [17] = measured here: combination with BGB IC20, at 0.005 µM
# [18] = measured here: combination with BGB IC40, at 0.005 µM
# [19] = measured here: combination with BGB IC40, at 0.05 µM
# [20] = measured here: combination with cisplatin, at 0.5 µM, stronger effect = higher value
# [21] = measured here: combination with cisplatin, at 5 µM, stronger effect = higher value
# [22] = measured here: with BGB IC20 combination, at 0.5 µM
# [23] = measured here: with cisplatin IC20 combination, at 0.5 µM
# [24] = measured here: 5 uM single agent, at 5 µM
# [25] = measured here: combination with cisplatin, at 0.5 µM
# [26] = measured here: combination with cisplatin, at 5 µM
# [27] = measured here: with BGB IC20, at 0.5 µM
# [28] = measured here: with BGB IC20, at 5 µM
# [29] = measured here: with cisplatin IC20, at 0.5 µM
# [30] = measured here: with cisplatin IC20, at 5 µM
# [31] = measured here: combination with BGB at IC20, at 0.5 µM
# [32] = measured here: combination with cisplatin at IC20, at 0.5 µM
# [33] = measured here: combo with BGB at IC20, at 0.5 µM
# [34] = measured here: combo with cisplatin at IC20, at 0.5 µM
# [35] = measured here: inhibition with BGB combination, at 0.05 µM
# [36] = measured here: inhibition with cisplatin combination, at 0.05 µM
# [37] = measured here: BGB combination, at 0.5 µM
# [38] = measured here: BGB combination, at 5 µM
# [39] = measured here: cisplatin combination, at 0.5 µM
# [40] = measured here: cisplatin combination, at 5 µM
# [41] = BGB combination, concentration series, at 5 µM
# [42] = cisplatin combination, concentration series, at 5 µM
# [43] = measured here: combo with BGB IC20
# [44] = measured here: combo with cisplatin IC20
# [45] = cisplatin combination, at 0.5 µM
# [46] = measured here: BGB IC40 combination 0.05 uM, at 0.05 µM
# [47] = measured here: BGB IC40 combination, at 0.05 µM
smiles,measurement,setting,value
Cn1cnc2[nH]c(=O)[nH]c(=O)c21,inhibition,[1]; [16],-31.2% (inactive)
same,inhibition,[1]; [17],-23.8%
same,inhibition,[1]; [18],-24.9%
same,inhibition,[1]; [19],-15.5%
same,inhibition,[1]; [20],-52.2%
same,inhibition,[1]; [21],-16.9%
same,inhibition,"[2]; BGB combo, at 5 µM",-14.9%
same,inhibition,[2]; at 0.5 µM,-29.3% (inactive)
same,inhibition,"[2]; cisplatin combo, at 5 µM",-9.77%
same,inhibition,[2]; [22],-37.1%
same,inhibition,[2]; [23],-7.77%
same,inhibition,"[2]; single agent, at 5 µM",-7.59%
same,inhibition,"[3]; BGB IC20 combo, at 0.005 µM",-15.3%
same,inhibition,"[3]; BGB IC40 combo, at 0.005 µM",-28.7%
same,inhibition,"[3]; BGB IC40 combo, at 0.05 µM",-16.7%
same,inhibition,[3]; at 0.5 µM,-24.9% (inactive)
same,inhibition,"[3]; cisplatin combo, at 0.05 µM",-16.7%
same,inhibition,"[3]; cisplatin combo, at 0.5 µM",-33.2%
same,inhibition,"[3]; cisplatin combo, at 5 µM",-13.6%
same,inhibition,[3]; [24],2.87%
same,inhibition,[4]; at 0.5 µM,-24.6% (inactive)
same,inhibition,[4]; [19],-0.159%
same,inhibition,[4]; [25],11.9%
same,inhibition,[4]; [26],-7.74%
same,inhibition,[5]; at 0.5 µM,-29.8% (inactive)
same,inhibition,[5]; [27],-76.7%
same,inhibition,[5]; [28],-27.8%
same,inhibition,[5]; [29],0.051%
same,inhibition,[5]; [30],18.6%
same,inhibition,"[5]; single agent, at 5 µM",-24.4%
same,inhibition,[6]; at 0.5 µM,-69.2% (inactive)
same,inhibition,[6]; [31],-77.5%
same,inhibition,[6]; [32],-102%
same,inhibition,[7]; at 0.5 µM,-10.2% (inactive)
same,inhibition,[7]; [33],-8.65%
same,inhibition,[7]; [34],-11.2%
same,inhibition,[8]; at 0.5 µM,-8.42% (inactive)
same,inhibition,[8]; [35],-20.6%
same,inhibition,[8]; [36],-21.4%
same,inhibition,[9]; at 0.5 µM,-6.27% (inactive)
same,inhibition,[9]; [25],-10.9%
same,inhibition,[9]; [26],-15.8%
same,inhibition,[10]; at 0.5 µM,-15.1% (inactive)
same,inhibition,[10]; [37],-7.33%
same,inhibition,[10]; [38],-1.97%
same,inhibition,[10]; [39],-35.1%
same,inhibition,[10]; [40],-7.26%
same,inhibition,[11]; [41],-2.15%
same,inhibition,[11]; at 0.5 µM,-8.08% (inactive)
same,inhibition,[11]; [42],4.95%
same,inhibition,[12],14% (inactive)
same,inhibition,[12]; [43],17.9%
same,inhibition,[12]; [44],4.38%
same,inhibition,[13]; at 0.5 µM,-17.3% (inactive)
same,inhibition,[13]; [45],-7.22%
same,inhibition,"[13]; cisplatin combination, at 5 µM",-68.1%
same,inhibition,[13]; [46],-20.6%
same,inhibition,"[13]; single agent, at 5 µM",-30.4%
same,inhibition,[14]; at 0.5 µM,-15.8% (inactive)
same,inhibition,"[14]; cisplatin combo, at 5 µM",-20.1%
same,inhibition,[14]; [47],-17.4%
same,inhibition,[14]; [25],-33.2%
same,inhibition,"[14]; single agent, at 5 µM",-24.4%
same,inhibition,[15]; at 0.5 µM,-15.4% (inactive)
same,inhibition,[15]; [22],4.76%
same,inhibition,[15]; [23],-25.6%
same,inhibition,"[15]; single agent, at 0.05 µM",-33.9%
same,inhibition,"[15]; single agent, at 5 µM",-5.96%
Cn1cc(-c2cnn3c(N)c(Br)c([C@H]4CCCNC4)nc23)cn1,inhibition,[1]; [16],20.2% (inactive)
same,inhibition,[1]; [17],-7.68%
same,inhibition,[1]; [18],93.8%
same,inhibition,[1]; [19],11.8%
same,inhibition,[1]; [20],10.2%
same,inhibition,[1]; [21],-24.2%
same,inhibition,"[2]; BGB combo, at 5 µM",73.2%
same,inhibition,[2]; at 0.5 µM,22.3% (inactive)
same,inhibition,"[2]; cisplatin combo, at 5 µM",83.7%
same,inhibition,[2]; [22],9.52%
same,inhibition,[2]; [23],28.6%
same,inhibition,"[2]; single agent, at 5 µM",88.5%
same,inhibition,"[3]; BGB IC20 combo, at 0.005 µM",-13.9%
same,inhibition,"[3]; BGB IC40 combo, at 0.005 µM",-26.3%
same,inhibition,"[3]; BGB IC40 combo, at 0.05 µM",-14.6%
same,inhibition,[3]; at 0.5 µM,-16.3% (inactive)
same,inhibition,"[3]; cisplatin combo, at 0.05 µM",-20.5%
same,inhibition,"[3]; cisplatin combo, at 0.5 µM",-27.1%
same,inhibition,"[3]; cisplatin combo, at 5 µM",-5.82%
same,inhibition,[3]; [24],-16.1%
same,inhibition,[4]; at 0.5 µM,2.92% (inactive)
same,inhibition,[4]; [19],-16.9%
same,inhibition,[4]; [25],5.45%
same,inhibition,[4]; [26],-19.5%
same,inhibition,[5]; at 0.5 µM,-14.3% (inactive)
same,inhibition,[5]; [27],4.42%
same,inhibition,[5]; [28],66.4%
same,inhibition,[5]; [29],-18.4%
same,inhibition,[5]; [30],80.6%
same,inhibition,"[5]; single agent, at 5 µM",52.9%
same,inhibition,[6]; at 0.5 µM,-2.8% (inactive)
same,inhibition,[6]; [31],-24%
same,inhibition,[6]; [32],-3.06%
same,inhibition,[7]; at 0.5 µM,6.2% (inactive)
same,inhibition,[7]; [33],2.25%
same,inhibition,[7]; [34],17.7%
same,inhibition,[8]; at 0.5 µM,28.5% (inactive)
same,inhibition,[8]; [35],-6.38%
same,inhibition,[8]; [36],-4.25%
same,inhibition,[9]; at 0.5 µM,-5.31% (inactive)
same,inhibition,[9]; [25],-14.4%
same,inhibition,[9]; [26],-6.17%
same,inhibition,[10]; at 0.5 µM,29.3% (inactive)
same,inhibition,[10]; [37],21.8%
same,inhibition,[10]; [38],53.4%
same,inhibition,[10]; [39],36.8%
same,inhibition,[10]; [40],73.3%
same,inhibition,[11]; [41],103%
same,inhibition,[11]; at 0.5 µM,7.13% (inactive)
same,inhibition,[11]; [42],119%
same,inhibition,[12],-19% (inactive)
same,inhibition,[12]; [43],-17.5%
same,inhibition,[12]; [44],-30.9%
same,inhibition,[13]; at 0.5 µM,11% (inactive)
same,inhibition,[13]; [45],16.1%
same,inhibition,"[13]; cisplatin combination, at 5 µM",-105%
same,inhibition,[13]; [46],5.34%
same,inhibition,"[13]; single agent, at 5 µM",34.7%
same,inhibition,[14]; at 0.5 µM,4.28% (inactive)
same,inhibition,"[14]; cisplatin combo, at 5 µM",22.7%
same,inhibition,[14]; [47],-33.2%
same,inhibition,[14]; [25],-3.81%
same,inhibition,"[14]; single agent, at 5 µM",47.3%
same,inhibition,[15]; at 0.5 µM,79.7% (inactive)
same,inhibition,[15]; [22],73.9%
same,inhibition,[15]; [23],82.3%
same,inhibition,"[15]; single agent, at 0.05 µM",19%
same,inhibition,"[15]; single agent, at 5 µM",92.3%
CCC(C)C(=O)OC1CC(C)C=C2C=CC(C)C(CCC3CC(O)CC(=O)O3)C21 (stereo unspecified),inhibition,[1]; [16],-40.1% (inactive)
same,inhibition,[1]; [17],-11.8%
same,inhibition,[1]; [18],-21.9%
same,inhibition,[1]; [19],-1.78%
same,inhibition,[1]; [20],-46.1%
same,inhibition,[1]; [21],-44.5%
same,inhibition,"[2]; BGB combo, at 5 µM",63.1%
same,inhibition,[2]; at 0.5 µM,21.8% (inactive)
same,inhibition,"[2]; cisplatin combo, at 5 µM",52.4%
same,inhibition,[2]; [22],26.6%
same,inhibition,[2]; [23],11.5%
same,inhibition,"[2]; single agent, at 5 µM",65.1%
same,inhibition,"[3]; BGB IC20 combo, at 0.005 µM",0.285%
same,inhibition,"[3]; BGB IC40 combo, at 0.005 µM",16.8%
same,inhibition,"[3]; BGB IC40 combo, at 0.05 µM",20.5%
same,inhibition,[3]; at 0.5 µM,-5.66% (inactive)
same,inhibition,"[3]; cisplatin combo, at 0.05 µM",20.5%
same,inhibition,"[3]; cisplatin combo, at 0.5 µM",-11.6%
same,inhibition,"[3]; cisplatin combo, at 5 µM",-5.67%
same,inhibition,[3]; [24],-12.3%
same,inhibition,[4]; at 0.5 µM,22% (inactive)
same,inhibition,[4]; [19],-11%
same,inhibition,[4]; [25],12.3%
same,inhibition,[4]; [26],12%
same,inhibition,[5]; at 0.5 µM,-1.62% (inactive)
same,inhibition,[5]; [27],-18.6%
same,inhibition,[5]; [28],74.3%
same,inhibition,[5]; [29],-1.27%
same,inhibition,[5]; [30],74.6%
same,inhibition,"[5]; single agent, at 5 µM",73.5%

# From PubChem BioAssay
